Article PMC5540273 (PLoS ONE, 2017)
Where “and” joins values, the source holds several entries; their conditions need not be identical. Equal values may be shown once. Read-outs that look alike come from different tables or passages of the source.

What was measured:
Conditions in all cases: concentration: 1 μM, replicates: in singlicate, n = 1
p38-beta = system: T1, p38-beta
T1 construct: gene MAPK11

p38-delta = system: p38-delta
p38-gamma = system: T2, p38-gamma
T2 construct: gene MAPK12
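Also: KINOMEscan kinase panel screen.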

SMILES	%Inh (p38-beta) [%]	%Inh (p38-delta) [%]	%Inh (p38-gamma) [%]	%Inh (p38-beta; 1 µM)	%Inh (p38-delta; 1 µM)	%Inh (p38-gamma; 1 µM)
OCCOCCn1ccc2ncnc(Nc3ccc(Oc4cccc(Cl)c4)c(Cl)c3)c21	0	0	0	–	–	–
CCn1c(-c2ccncc2)nc2cnccc21 [SB-735216]	11	4	20	–	–	–
Cn1ccc2ncnc(Oc3ccc(NC(=O)Nc4cccnc4)c(Cl)c3)c21	0	0	21	–	–	–
CC(=O)Nc1n[nH]c2ncc(-c3ccccc3)cc12 [SB-548492]	11	3	20	–	–	–
O=C(Nc1ccccc1)Nc1ccc(Oc2ccc3nccn3n2)cc1	0	2	30	–	–	–
O=C(Nc1ccccc1F)NC1CCN(c2ccnc(Nc3ccc(F)cc3)n2)C1 (stereo not drawn) [GSK1379722]	0	38	0	–	–	–
Nc1nc(-c2ccccn2)c(-c2ccnc3ccccc23)s1 [GW548057]	0	29	0	–	–	–
Clc1cccc(-c2nc(Nc3ccncc3)c3ccccc3n2)c1 [GW873004]	0	17	0	–	–	–
CNc1nccc(-c2c(-c3ccc(F)cc3)ncn2CCCN2CCOCC2)n1 [SB-222516]	15	0	4	–	–	–
Cc1ccc(NC(=O)c2cccc(C#N)c2)cc1-c1ccc(C(=O)Nc2ccncc2)cc1 [GSK1398463]	9	48	26	–	–	–
CS(=O)(=O)CCNCc1ccc(-c2ccc3ncnc(Nc4ccc(OCc5ccccc5)c(Cl)c4)c3c2)o1.Cl [GW574783]	0	21	0	–	–	–
Cc1ccc(C)c(NC(=O)NCCNc2ccnc(Nc3ccc(F)cc3)n2)c1 [GSK1379878]	0	45	0	–	–	–
Nc1nccc2scc(-c3ccc4c(c3)CCN4C(=O)Cc3cc(F)ccc3F)c12 [GSK2587663]	0	39	0	–	–	–
COc1cc2c(Nc3cccc(NC(=O)c4ccccc4)c3)ncnc2cc1OCCCN1CCOCC1 [GSK223810]	89	0	6	–	–	–
COc1ccc(-c2oc3ncnc(N)c3c2-c2ccc(OC)cc2)cc1 [SB-589132]	0	42	8	–	–	–
Cl.c1ccc(Cn2ncc3cc(Nc4ncnc5ccccc45)ccc32)cc1 [GW273749]	0	39	0	–	–	–
Clc1cc(Nc2ncnc3cc[nH]c23)ccc1OCc1ccccn1	26	37	22	–	–	–
CS(=O)(=O)CCNCc1nc(-c2ccc3ncnc(Nc4ccc(OCc5cccc(F)c5)c(Cl)c4)c3c2)cs1.Cl [GW583340]	0	47	0	–	–	–
O=C(NCCCN1CCCC1=O)c1cnc(NCc2cc(Cl)ccc2Cl)nc1NC1CCNCC1	0	42	18	–	–	–
N#Cc1ccc(Oc2ccc(Nc3ncnc4cc[nH]c34)cc2Cl)cc1	14	3	10	–	–	–
COc1ccc(Nc2nccc(N3CCC(NC(=O)Nc4ccc5c(c4)OCO5)C3)n2)cc1 (stereo not drawn) [GSK1379745]	0	14	3	–	–	–
O=C(c1ccc(-c2cc(-c3c[nH]nc3-c3ccccn3)ccn2)cc1)N1CCCC1 [GW792479]	20	0	66	–	–	–
COc1ccc(-c2nc3n(c2-c2ccncc2)CCC3)cc1 [SKF-104493]	–	–	–	33% and 40%	5% and 43%	21% and 8%
CCc1nc(-c2cccc(N(C)S(=O)(=O)c3ccccc3)c2)c(-c2ccnc(Nc3ccc(N4CCN(C(C)=O)CC4)nc3)n2)s1 [GSK1645895]	0	7	0	–	–	–
Fc1cccc(COc2ccc(Nc3ncnc4cc[nH]c34)cc2Cl)c1	13	28	20	–	–	–
CC(C)N1CCC(n2cnc(-c3ccc(F)cc3)c2-c2ccnc(N)n2)CC1 [SB-223132]	23	0	60	–	–	–
FC(F)(F)c1ccc(-c2cc(-c3c[nH]nc3-c3ccccn3)ccn2)cc1 [GW599550]	0	50	16	–	–	–
COc1cc2ncnc(Nc3ccc(OCc4ccccc4Br)c(Cl)c3)c2cc1OC.Cl [GI261590]	0	54	0	–	–	–
